# Like-named read-outs stand apart in the source and are kept apart here.
# Experiments:
# Parameters in all cases: species or system human, MV4-11 + K-562 + COLO205 + SK-N-BE2 + OVCAR-8
# [1] = system: AURKB; conditions: read-out: apparent Kd, compound concentrations: 100 nM and 1000 nM (sheet 'Samples'), n = 1
# [2] = system: FECH; conditions: read-out: apparent Kd; compound concentrations: 100 nM and 1000 nM (sheet 'Samples'), CATDS: 9.1141958763267306E-2; n = 1
# [3] = system: FRK; conditions: read-out: apparent Kd; compound concentrations: 100 nM and 1000 nM (sheet 'Samples'), CATDS: 0.20541048122338901; n = 1
# [4] = system: HCK; conditions: read-out: apparent Kd; compound concentrations: 100 nM and 1000 nM (sheet 'Samples'), CATDS: 0.153376634791901; n = 1
# [5] = system: LCK; conditions: read-out: apparent Kd; compound concentrations: 100 nM and 1000 nM (sheet 'Samples'), CATDS: 0.126638477949608; n = 1
# [6] = system: LYN; conditions: read-out: apparent Kd; compound concentrations: 100 nM and 1000 nM (sheet 'Samples'), CATDS: 0.11348132537540701; n = 1
# [7] = system: MAP2K5; conditions: read-out: apparent Kd; compound concentrations: 100 nM and 1000 nM (sheet 'Samples'), CATDS: 9.4476183920835705E-2; n = 1
# [8] = system: TNK2; conditions: read-out: apparent Kd; compound concentrations: 100 nM and 1000 nM (sheet 'Samples'), CATDS: 0.38594497215225099; n = 1
# [9] = system: BUB1; conditions: read-out: apparent Kd; compound concentrations:100 nM and 1000 nM (sheet 'Samples'); n = 1
# [10] = system: CDC42BPA; conditions: read-out: apparent Kd; compound concentrations:100 nM and 1000 nM (sheet 'Samples'); n = 1
# [11] = system: CDC42BPB; conditions: read-out: apparent Kd; compound concentrations:100 nM and 1000 nM (sheet 'Samples'); n = 1
# [12] = system: CDC42BPG; conditions: read-out: apparent Kd; compound concentrations:100 nM and 1000 nM (sheet 'Samples'); n = 1
# [13] = system: CDC7; conditions: read-out: apparent Kd; compound concentrations:100 nM and 1000 nM (sheet 'Samples'); n = 1
# [14] = system: LATS1; conditions: read-out: apparent Kd; compound concentrations:100 nM and 1000 nM (sheet 'Samples'); n = 1
# [15] = system: MELK; conditions: read-out: apparent Kd; compound concentrations:100 nM and 1000 nM (sheet 'Samples'); n = 1
# [16] = system: PIM1; conditions: read-out: apparent Kd; compound concentrations:100 nM and 1000 nM (sheet 'Samples'); n = 1
# [17] = system: PKN1; conditions: read-out: apparent Kd; compound concentrations:100 nM and 1000 nM (sheet 'Samples'); n = 1
# [18] = system: PKN2; conditions: read-out: apparent Kd; compound concentrations:100 nM and 1000 nM (sheet 'Samples'); n = 1
# [19] = system: PRKCA; conditions: read-out: apparent Kd; compound concentrations:100 nM and 1000 nM (sheet 'Samples'); n = 1
# [20] = system: PRKCB; conditions: read-out: apparent Kd; compound concentrations:100 nM and 1000 nM (sheet 'Samples'); n = 1
# [21] = system: PRKCD; conditions: read-out: apparent Kd; compound concentrations:100 nM and 1000 nM (sheet 'Samples'); n = 1
# [22] = system: PRKCI; conditions: read-out: apparent Kd; compound concentrations:100 nM and 1000 nM (sheet 'Samples'); n = 1
# [23] = system: PRKG1; conditions: read-out: apparent Kd; compound concentrations:100 nM and 1000 nM (sheet 'Samples'); n = 1
# [24] = system: PRKX; conditions: read-out: apparent Kd; compound concentrations:100 nM and 1000 nM (sheet 'Samples'); n = 1
# [25] = system: ROCK2; conditions: read-out: apparent Kd; compound concentrations:100 nM and 1000 nM (sheet 'Samples'); n = 1
# [26] = system: RPS6KA4; conditions: read-out: apparent Kd; compound concentrations:100 nM and 1000 nM (sheet 'Samples'); n = 1
# [27] = system: RPS6KA5; conditions: read-out: apparent Kd; compound concentrations:100 nM and 1000 nM (sheet 'Samples'); n = 1
# [28] = system: RPS6KB1; conditions: read-out: apparent Kd; compound concentrations:100 nM and 1000 nM (sheet 'Samples'); n = 1
# [29] = system: IKBKE; conditions: read-out: apparent Kd; compound concentrations:100 nM and 1000 nM (sheet 'Samples'); n = 1
# [30] = system: PIK3C3; conditions: read-out: apparent Kd; compound concentrations:100 nM and 1000 nM (sheet 'Samples'); n = 1
# [31] = system: TBK1; conditions: read-out: apparent Kd; compound concentrations:100 nM and 1000 nM (sheet 'Samples'); n = 1
compound,measurement,setting,value
Cc1ccc(C(=O)Nc2ccc(Nc3ccnc4cc(-c5nccs5)ccc34)cc2O)cc1.Cl [GW494702A],potency estimated from few doses,[1]; CATDS: 8.5065344981926597E-2,1.43 µM
same,potency estimated from few doses,[2],1.09 µM
same,potency estimated from few doses,[3],0.152 µM
same,potency estimated from few doses,[4],0.267 µM
same,potency estimated from few doses,[5],0.412 µM
same,potency estimated from few doses,[6],0.547 µM
same,potency estimated from few doses,[7],0.956 µM
same,potency estimated from few doses,[8],0.0559 µM
Cn1ccc2ncnc(Oc3ccc(Nc4nc5ccccc5[nH]4)cc3)c21 [TPKI-72],potency estimated from few doses,[1]; CATDS: 1,0.617 µM
CCn1c(-c2nonc2N)nc2cncc(C(=O)N3CCNCC3)c21.Cl [SB-759335-B],potency estimated from few doses,[9],0.543 µM
same,potency estimated from few doses,[10],1.08 µM
same,potency estimated from few doses,[11],1.64 µM
same,potency estimated from few doses,[12],2.06 µM
same,potency estimated from few doses,[13],2.08 µM
same,potency estimated from few doses,[14],1.94 µM
same,potency estimated from few doses,[15],1.04 µM
same,potency estimated from few doses,[16],0.501 µM
same,potency estimated from few doses,[17],0.813 µM
same,potency estimated from few doses,[18],0.119 µM
same,potency estimated from few doses,[19],1.9 µM
same,potency estimated from few doses,[20],1.51 µM
same,potency estimated from few doses,[21],1.2 µM
same,potency estimated from few doses,[22],2.02 µM
same,potency estimated from few doses,[23],0.135 µM
same,potency estimated from few doses,[24],0.75 µM
same,potency estimated from few doses,[25],0.0247 µM
same,potency estimated from few doses,[26],0.723 µM
same,potency estimated from few doses,[27],0.142 µM
same,potency estimated from few doses,[28],0.115 µM
CC(C)(C)OC(=O)NC1CCCN(c2cc(-c3ccc4c(N)n[nH]c4c3)nc(N)n2)C1 (stereo not drawn) [GSK2286096A],potency estimated from few doses,[1]; CATDS: 0.30892280218859702,0.105 µM
same,potency estimated from few doses,[29],0.0787 µM
same,potency estimated from few doses,[30],0.978 µM
same,potency estimated from few doses,[31],0.129 µM
